How the values were obtained:
Test in all cases: DAPPL (digital affinity profiling via proximity ligation, sequencing); 10 mM Tris-HCl pH 7.5, 50 mM NaCl, 1 mM DTT, 4% glycerol, room temperature, 30 min; GST-TFs on glutathione beads, 16-mer random dsDNA library, 0.1% formaldehyde crosslink after washing; high values mean tight binding
Conditions in all cases: protein: recombinant; tags: N-terminal GST; dsDNA, one strand shown
FEV = molecular target: T1, FEV (Homo sapiens, UniProt Q99581 1-238)
T1 sequence: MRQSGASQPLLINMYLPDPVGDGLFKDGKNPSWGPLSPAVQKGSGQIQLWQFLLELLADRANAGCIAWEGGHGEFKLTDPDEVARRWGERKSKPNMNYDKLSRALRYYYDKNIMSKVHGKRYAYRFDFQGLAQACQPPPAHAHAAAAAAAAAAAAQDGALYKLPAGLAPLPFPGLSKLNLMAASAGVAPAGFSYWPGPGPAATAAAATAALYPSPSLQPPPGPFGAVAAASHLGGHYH
How it was run: (§1)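 GST fusions of human transcription factors were expressed in yeast and captured with glutathione beads. Once given DNA barcodes and pooled alongside a tag-only sample, they were incubated for 30 min at room temperature with 200 nmole of a random double-stranded 16-mer DNA library in Tris/NaCl/DTT/glycerol buffer, then washed, crosslinked (0.1% formaldehyde), proximity-ligated, PCR-amplified and sequenced on an Illumina NextSeq500. The binding signal of each hexamer is its read frequency for a factor divided by its frequency for the tag-only sample.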

ETV5 = ETV5 (Homo sapiens, UniProt P41161 1-510)
Chain of ETV5 (P41161 whole entry): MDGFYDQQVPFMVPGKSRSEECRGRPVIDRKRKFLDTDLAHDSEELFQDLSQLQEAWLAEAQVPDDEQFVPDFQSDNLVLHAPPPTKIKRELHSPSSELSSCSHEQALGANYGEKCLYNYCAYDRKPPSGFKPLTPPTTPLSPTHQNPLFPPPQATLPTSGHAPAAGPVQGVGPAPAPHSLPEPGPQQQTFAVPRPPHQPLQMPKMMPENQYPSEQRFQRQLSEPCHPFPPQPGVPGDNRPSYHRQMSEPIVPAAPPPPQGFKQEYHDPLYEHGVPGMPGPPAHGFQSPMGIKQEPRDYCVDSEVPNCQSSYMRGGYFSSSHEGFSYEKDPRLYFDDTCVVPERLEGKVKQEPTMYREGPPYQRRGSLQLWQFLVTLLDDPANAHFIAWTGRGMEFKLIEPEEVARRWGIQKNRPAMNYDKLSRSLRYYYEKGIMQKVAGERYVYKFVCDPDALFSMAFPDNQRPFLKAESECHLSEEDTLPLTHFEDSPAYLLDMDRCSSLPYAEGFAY
How it was run: as §1

SPIC = molecular target: T2, SPIC (Homo sapiens, UniProt Q8N5J4 1-248)
T2 sequence: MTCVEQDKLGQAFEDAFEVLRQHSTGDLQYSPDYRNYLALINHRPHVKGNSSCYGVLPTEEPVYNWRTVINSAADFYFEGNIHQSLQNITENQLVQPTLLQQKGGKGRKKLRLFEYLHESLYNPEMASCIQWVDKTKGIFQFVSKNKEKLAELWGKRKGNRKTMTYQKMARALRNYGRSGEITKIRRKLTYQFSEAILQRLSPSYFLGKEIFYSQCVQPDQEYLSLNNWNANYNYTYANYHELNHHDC
How it was run: as §1

ELF4 = ELF4 (Homo sapiens, UniProt Q99607 1-663)
Chain of ELF4 (Q99607 whole entry): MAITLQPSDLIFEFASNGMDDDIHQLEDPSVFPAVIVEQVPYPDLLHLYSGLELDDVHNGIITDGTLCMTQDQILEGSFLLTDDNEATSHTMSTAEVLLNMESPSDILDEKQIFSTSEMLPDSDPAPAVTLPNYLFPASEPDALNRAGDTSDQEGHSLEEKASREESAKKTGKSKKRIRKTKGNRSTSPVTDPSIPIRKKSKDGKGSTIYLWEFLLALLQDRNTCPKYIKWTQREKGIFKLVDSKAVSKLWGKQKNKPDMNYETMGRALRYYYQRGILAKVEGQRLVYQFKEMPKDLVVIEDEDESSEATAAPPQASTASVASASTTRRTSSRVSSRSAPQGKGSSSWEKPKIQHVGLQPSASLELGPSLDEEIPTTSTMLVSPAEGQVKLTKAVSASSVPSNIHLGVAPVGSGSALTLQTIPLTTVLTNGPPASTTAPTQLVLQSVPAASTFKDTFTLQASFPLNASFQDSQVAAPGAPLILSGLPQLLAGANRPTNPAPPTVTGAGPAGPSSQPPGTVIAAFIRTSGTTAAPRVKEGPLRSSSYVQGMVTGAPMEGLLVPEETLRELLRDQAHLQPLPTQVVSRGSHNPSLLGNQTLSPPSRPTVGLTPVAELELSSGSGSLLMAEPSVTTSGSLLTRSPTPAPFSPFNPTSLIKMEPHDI
How it was run: as §1

ELK4 = molecular target: T3, ELK4 (Homo sapiens, UniProt P28324-2 1-405)
T3 sequence: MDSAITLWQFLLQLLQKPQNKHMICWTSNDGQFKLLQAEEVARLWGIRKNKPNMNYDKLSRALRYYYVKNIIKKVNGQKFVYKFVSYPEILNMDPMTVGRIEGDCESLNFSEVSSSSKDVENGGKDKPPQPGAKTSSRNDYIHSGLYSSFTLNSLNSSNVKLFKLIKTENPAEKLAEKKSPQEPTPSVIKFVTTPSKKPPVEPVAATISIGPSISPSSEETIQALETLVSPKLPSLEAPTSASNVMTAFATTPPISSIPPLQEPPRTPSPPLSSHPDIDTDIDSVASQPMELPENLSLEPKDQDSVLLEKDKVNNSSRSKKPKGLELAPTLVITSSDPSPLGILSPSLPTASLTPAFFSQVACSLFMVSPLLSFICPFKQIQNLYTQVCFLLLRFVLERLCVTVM
How it was run: as §1

ETV2 = molecular target: T4, ETV2 (Homo sapiens, UniProt O00321 1-342)
T4 sequence: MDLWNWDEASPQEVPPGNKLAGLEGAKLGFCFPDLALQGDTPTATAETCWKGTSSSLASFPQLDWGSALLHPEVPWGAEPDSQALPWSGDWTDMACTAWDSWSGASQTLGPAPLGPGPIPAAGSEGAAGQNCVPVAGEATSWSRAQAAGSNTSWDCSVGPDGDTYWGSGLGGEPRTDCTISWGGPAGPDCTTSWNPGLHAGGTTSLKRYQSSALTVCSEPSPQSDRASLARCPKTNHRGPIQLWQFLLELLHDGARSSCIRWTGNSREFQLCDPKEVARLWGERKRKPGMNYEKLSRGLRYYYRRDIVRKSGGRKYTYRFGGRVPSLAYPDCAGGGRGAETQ
How it was run: as §1

ELF3 = molecular target: T5, ELF3 (Homo sapiens, UniProt P78545 1-371)
T5 sequence: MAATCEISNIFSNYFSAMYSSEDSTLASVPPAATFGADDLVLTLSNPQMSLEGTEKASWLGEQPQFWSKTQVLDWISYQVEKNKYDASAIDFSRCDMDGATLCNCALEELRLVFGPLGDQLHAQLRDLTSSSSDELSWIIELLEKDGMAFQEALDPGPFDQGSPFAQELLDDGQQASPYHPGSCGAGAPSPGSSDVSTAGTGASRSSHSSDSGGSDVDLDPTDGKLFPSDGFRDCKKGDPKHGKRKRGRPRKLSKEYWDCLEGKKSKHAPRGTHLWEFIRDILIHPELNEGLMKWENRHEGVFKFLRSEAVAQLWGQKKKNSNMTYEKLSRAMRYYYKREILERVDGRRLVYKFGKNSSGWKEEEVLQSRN
How it was run: as §1

ETV1 = ETV1 (Homo sapiens, UniProt P50549 1-477)
Chain of ETV1 (P50549 whole entry): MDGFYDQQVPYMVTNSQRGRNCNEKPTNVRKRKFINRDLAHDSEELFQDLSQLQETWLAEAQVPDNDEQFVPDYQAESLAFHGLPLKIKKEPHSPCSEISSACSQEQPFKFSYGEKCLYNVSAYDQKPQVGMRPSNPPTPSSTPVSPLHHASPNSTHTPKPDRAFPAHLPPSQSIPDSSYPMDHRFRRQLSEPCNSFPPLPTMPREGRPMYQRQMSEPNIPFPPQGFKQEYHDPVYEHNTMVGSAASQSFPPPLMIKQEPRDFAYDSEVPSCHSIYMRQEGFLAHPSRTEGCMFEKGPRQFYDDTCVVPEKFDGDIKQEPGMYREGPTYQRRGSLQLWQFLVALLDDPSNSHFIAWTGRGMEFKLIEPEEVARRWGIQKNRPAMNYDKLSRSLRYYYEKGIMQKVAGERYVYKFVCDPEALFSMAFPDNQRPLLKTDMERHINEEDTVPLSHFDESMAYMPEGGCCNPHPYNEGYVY
How it was run: as §1

ERF = molecular target: T6, ERF (Homo sapiens, UniProt P50548 1-548)
T6 sequence: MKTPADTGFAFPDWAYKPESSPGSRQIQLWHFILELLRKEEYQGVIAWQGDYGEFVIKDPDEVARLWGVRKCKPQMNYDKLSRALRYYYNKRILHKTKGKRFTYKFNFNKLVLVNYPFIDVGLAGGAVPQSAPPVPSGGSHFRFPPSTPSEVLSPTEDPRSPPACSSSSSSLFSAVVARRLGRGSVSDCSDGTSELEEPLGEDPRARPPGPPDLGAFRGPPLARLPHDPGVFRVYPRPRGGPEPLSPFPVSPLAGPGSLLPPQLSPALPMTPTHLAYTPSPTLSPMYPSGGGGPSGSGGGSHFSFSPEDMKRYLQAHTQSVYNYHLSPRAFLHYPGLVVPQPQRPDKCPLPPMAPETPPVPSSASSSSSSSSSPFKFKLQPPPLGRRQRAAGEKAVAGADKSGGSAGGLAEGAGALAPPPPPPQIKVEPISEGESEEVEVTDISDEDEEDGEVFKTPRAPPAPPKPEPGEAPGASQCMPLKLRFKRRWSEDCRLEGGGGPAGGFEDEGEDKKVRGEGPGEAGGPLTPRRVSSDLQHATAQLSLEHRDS
How it was run: as §1

ETV3L = molecular target: T7, ETV3L (Homo sapiens, UniProt Q6ZN32 1-361)
T7 sequence: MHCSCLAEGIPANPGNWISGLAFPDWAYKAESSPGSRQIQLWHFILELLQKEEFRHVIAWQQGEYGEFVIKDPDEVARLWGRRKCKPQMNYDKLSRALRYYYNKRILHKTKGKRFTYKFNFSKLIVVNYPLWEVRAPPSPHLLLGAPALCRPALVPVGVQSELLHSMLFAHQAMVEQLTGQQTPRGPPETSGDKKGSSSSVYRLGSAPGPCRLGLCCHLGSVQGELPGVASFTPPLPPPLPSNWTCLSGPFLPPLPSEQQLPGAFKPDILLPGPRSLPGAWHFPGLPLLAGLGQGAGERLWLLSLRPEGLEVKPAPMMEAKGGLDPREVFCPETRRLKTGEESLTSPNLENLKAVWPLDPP
How it was run: as §1

ETS2 = molecular target: T8, ETS2 (Homo sapiens, UniProt P15036 1-469)
T8 sequence: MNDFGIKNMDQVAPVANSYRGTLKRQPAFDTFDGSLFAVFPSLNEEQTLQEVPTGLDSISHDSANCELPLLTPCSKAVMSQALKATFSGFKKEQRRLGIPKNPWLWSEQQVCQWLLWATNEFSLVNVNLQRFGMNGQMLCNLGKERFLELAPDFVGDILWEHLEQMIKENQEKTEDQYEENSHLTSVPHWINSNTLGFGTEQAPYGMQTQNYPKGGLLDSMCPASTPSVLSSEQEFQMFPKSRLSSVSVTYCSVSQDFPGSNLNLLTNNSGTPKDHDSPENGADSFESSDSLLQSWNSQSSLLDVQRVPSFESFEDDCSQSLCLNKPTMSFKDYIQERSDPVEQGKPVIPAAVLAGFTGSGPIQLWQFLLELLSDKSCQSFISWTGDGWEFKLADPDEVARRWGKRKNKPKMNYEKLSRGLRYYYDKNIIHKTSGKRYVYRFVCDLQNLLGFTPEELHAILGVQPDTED
How it was run: as §1

SPDEF = molecular target: T9, SPDEF (Homo sapiens, UniProt O95238 1-335)
T9 sequence: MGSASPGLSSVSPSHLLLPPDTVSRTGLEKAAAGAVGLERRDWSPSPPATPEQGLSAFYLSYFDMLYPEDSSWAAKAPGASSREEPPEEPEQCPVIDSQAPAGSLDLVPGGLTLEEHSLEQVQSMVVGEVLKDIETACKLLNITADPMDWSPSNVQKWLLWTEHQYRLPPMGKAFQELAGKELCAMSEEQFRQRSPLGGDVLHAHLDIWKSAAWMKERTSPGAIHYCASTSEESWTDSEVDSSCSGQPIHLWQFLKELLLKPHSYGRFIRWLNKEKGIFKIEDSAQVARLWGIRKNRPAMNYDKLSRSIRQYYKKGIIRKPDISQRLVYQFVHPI
How it was run: as §1

ETV7 = molecular target: T10, ETV7 (Homo sapiens, UniProt Q9Y603 1-341)
T10 sequence: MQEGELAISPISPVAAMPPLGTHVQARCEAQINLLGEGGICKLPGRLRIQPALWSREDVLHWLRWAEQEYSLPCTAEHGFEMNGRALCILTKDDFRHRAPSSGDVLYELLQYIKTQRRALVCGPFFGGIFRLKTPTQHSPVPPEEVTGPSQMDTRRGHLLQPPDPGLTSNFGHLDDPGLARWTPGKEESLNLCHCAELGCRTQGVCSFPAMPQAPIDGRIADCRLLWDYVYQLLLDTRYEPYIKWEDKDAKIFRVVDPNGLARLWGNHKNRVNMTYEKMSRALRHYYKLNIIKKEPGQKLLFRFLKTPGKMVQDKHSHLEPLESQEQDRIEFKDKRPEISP
How it was run: as §1

ELF5 = molecular target: T11, ELF5 (Homo sapiens, UniProt Q9UKW6-2 1-255)
T11 sequence: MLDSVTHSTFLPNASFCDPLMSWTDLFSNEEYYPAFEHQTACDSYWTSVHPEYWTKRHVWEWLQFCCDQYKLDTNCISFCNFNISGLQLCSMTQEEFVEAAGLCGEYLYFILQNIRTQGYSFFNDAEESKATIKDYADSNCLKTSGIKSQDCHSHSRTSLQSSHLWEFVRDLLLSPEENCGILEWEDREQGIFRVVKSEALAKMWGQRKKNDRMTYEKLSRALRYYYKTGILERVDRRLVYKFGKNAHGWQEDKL
How it was run: as §1

ETV3 = molecular target: T12, ETV3 (Homo sapiens, UniProt P41162-2 1-143)
T12 sequence: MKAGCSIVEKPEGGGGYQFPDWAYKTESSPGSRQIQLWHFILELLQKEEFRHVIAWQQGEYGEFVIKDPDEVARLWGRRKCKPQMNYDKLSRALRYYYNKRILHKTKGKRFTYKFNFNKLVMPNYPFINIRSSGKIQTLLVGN
How it was run: as §1

ETV6 = ETV6 (Homo sapiens, UniProt P41212 1-452)
Chain of ETV6 (P41212 whole entry): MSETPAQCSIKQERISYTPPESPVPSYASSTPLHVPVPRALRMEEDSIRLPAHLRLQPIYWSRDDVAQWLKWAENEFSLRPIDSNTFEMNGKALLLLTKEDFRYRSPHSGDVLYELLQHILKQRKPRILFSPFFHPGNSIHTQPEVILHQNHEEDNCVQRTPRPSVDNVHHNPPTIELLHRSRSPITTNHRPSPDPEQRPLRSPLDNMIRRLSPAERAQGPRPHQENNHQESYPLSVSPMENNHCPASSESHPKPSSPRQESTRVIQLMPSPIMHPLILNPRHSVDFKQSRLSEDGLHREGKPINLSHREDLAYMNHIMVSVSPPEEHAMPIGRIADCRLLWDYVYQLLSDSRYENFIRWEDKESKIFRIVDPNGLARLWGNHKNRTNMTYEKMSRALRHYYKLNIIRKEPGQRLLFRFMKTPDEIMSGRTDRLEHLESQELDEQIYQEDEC
How it was run: as §1

Sequence | binding signal (FEV) | binding signal (ETV5) | binding signal (SPIC) | binding signal (ELF4) | binding signal (ELK4) | binding signal (ETV2) | binding signal (ELF3) | binding signal (ETV1) | binding signal (ERF) | binding signal (ETV3L) | binding signal (ETS2) | binding signal (SPDEF) | binding signal (ETV7) | binding signal (ELF5) | binding signal (ETV3) | binding signal (ETV6)
CGTCAC | 1.26 fold enrichment (6-mer frequency, TF over GST control) | 1.24 fold enrichment (6-mer frequency, TF over GST control) | 1.18 fold enrichment (6-mer frequency, TF over GST control) | 1.31 fold enrichment (6-mer frequency, TF over GST control) | 1.24 fold enrichment (6-mer frequency, TF over GST control) | 1.12 fold enrichment (6-mer frequency, TF over GST control) | 1.21 fold enrichment (6-mer frequency, TF over GST control) | 1.2 fold enrichment (6-mer frequency, TF over GST control) | 1.15 fold enrichment (6-mer frequency, TF over GST control) | 1.15 fold enrichment (6-mer frequency, TF over GST control) | 1.27 fold enrichment (6-mer frequency, TF over GST control) | 1.21 fold enrichment (6-mer frequency, TF over GST control) | 1.13 fold enrichment (6-mer frequency, TF over GST control) | 1.16 fold enrichment (6-mer frequency, TF over GST control) | 1.11 fold enrichment (6-mer frequency, TF over GST control) | 1.24 fold enrichment (6-mer frequency, TF over GST control)
TGCATC | 1.33 fold enrichment (6-mer frequency, TF over GST control) | 1.39 fold enrichment (6-mer frequency, TF over GST control) | 1.46 fold enrichment (6-mer frequency, TF over GST control) | 1.31 fold enrichment (6-mer frequency, TF over GST control) | 1.22 fold enrichment (6-mer frequency, TF over GST control) | 1.33 fold enrichment (6-mer frequency, TF over GST control) | 1.3 fold enrichment (6-mer frequency, TF over GST control) | 1.4 fold enrichment (6-mer frequency, TF over GST control) | 1.4 fold enrichment (6-mer frequency, TF over GST control) | 1.34 fold enrichment (6-mer frequency, TF over GST control) | 1.39 fold enrichment (6-mer frequency, TF over GST control) | 1.88 fold enrichment (6-mer frequency, TF over GST control) | 1.37 fold enrichment (6-mer frequency, TF over GST control) | 1.35 fold enrichment (6-mer frequency, TF over GST control) | 1.29 fold enrichment (6-mer frequency, TF over GST control) | 1.33 fold enrichment (6-mer frequency, TF over GST control)

Reference: publication PMC7862700, “An all-to-all approach to the identification of sequence-specific readers for epigenetic DNA modifications on cytosine”
